In the library only some 3.9% were active in any assay of this set; here they are far more common.
NSD2 inh: NSD2 histone methyltransferase inhibitors, primary screen, biochemical, AlphaScreen, single concentration, set 2 | Histone-lysine N-methyltransferase NSD2 (Homo sapiens), O96028 | NSD2 peptide methylation, 120 min | inhibition, % at 12.5 µM | actives 0.54% (n = 310,000); in the data active means inhibition above about 50%
CDK5 inh: inhibitors of human CDK5/p35 kinase, primary screen, biochemical, single concentration. Cyclin-dependent kinase 5 (Homo sapiens) + Cyclin-dependent kinase 5 activator 1 (Homo …. Recombinant CDK5/p35, ADP-Glo luminescence, 60 min. inhibition, % at 10 µM. actives 0.01% (n = 330,000). AID 488839, 2010;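 active means highest replicate inhibition of at least 50% and at least 75% of replicates reaching 50%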;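 further: plate controls were DMSO neutral control for no effect and GW8510 at 10 µM for full effect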
CASP6 VEID inh: human caspase-6 inhibitors, primary screen, biochemical, VEID-R110 fluorescence, single point, set 2 | P55212 | purified caspase-6, Z-VEID-R110 cleavage fluorescence | inhibition, % at 12.5 µM | actives 0.53% (n = 350,000) | AID 686996, 2013;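 active means mean inhibition across replicates at least about 35%, with every replicate also reaching that limit, limit read from the data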;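 further: 0% = median of neutral control wells and 100% = no fluorescence left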
Target sequence (P55212 24-179 limits assumed): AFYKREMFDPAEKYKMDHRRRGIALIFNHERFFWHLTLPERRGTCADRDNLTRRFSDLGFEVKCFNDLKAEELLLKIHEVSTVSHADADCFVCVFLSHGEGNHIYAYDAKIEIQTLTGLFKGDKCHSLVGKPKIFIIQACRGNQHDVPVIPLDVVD
Target sequence (P55212 194-293 limits assumed): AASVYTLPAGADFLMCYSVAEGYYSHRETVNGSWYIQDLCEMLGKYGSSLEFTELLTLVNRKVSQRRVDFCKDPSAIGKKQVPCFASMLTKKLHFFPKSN
Glyco luc inh: increase of ERlucT glycosylation luciferase signal, primary screen, N-linked glycosylation inhibitor project, D54 ERlucT cells, luminescence, set 2; actives 0.23% (n = 360,000); reporter increase, % at 12.5 µM; D54 ERlucT glycosylation luciferase reporter, 24 h; percent of 100 nM tunicamycin response;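 active means mean luciferase reporter signal, scaled so untreated is 0 and the glycosylation-blocking control 100, at or above a set limit in every replicate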;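 further: luciferase carries N-glycosylation sites so blocking glycosylation raises the light; 0% = median of neutral control wells and 100% = median of 100 nM tunicamycin wells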
ALR H2O2 inh: inhibitors of human ALR sulfhydryl oxidase, primary screen, biochemical, H2O2 detection, HRP-luminol luminescence, single point; purified ALR, DTT oxidation; FAD-linked sulfhydryl oxidase ALR (Homo sapiens), P55789; actives 3.8% (n = 290,000); inhibition, % (test concentration not listed);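 active means mean replicate inhibition above about 79%, with every replicate also reaching it, limit read from the data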
Target sequence (P55789 whole entry, looked up): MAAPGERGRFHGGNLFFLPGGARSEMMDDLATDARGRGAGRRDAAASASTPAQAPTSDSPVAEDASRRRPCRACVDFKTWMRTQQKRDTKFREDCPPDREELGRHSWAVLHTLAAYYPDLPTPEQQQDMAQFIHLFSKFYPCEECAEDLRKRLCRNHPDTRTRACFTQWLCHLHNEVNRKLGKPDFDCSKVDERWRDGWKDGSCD
SUMO Mot1 rescue: yeast Mot1-301 growth rescue at high temperature, primary screen, SUMOylation pathway inhibitor project, S. cerevisiae, ATP luminescence, 38.5C; growth rescue, % at 18.8 µM; S. cerevisiae Mot1-301 growth rescue; percent above DMSO median, 100 means doubled; AID 2716, 2010; actives 1% (n = 320,000);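 active means every valid replicate shows activation above 250% relative to neutral control wells; inactive means the rest, any valid replicate at or below 250%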;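 further: OY570 slx delta 5 strain wells were the positive control but not used for scaling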
The depositor's hits bear a star; i = inactive; · = not tested or not shown; + = active, no number; ! = not active in a repeat.

SMILES	NSD2 inh	CDK5 inh	CASP6 VEID inh	Glyco luc inh	ALR H2O2 inh	SUMO Mot1 rescue
Cc1ccc(S(=O)(=O)Nc2ccc(N(C)C)cc2)cc1	23	-1	8	0	99*	9
O=C(c1nc2ccccn2c1CN1CCCC(c2nc3ccccc3o2)C1)N1CCCC1 (centres undefined)	-3	-1	51*	2	-3	1
O=C(CSc1ccsc1[N+](=O)[O-])Nc1cccc(F)c1	5	1	41*	3	·	·
Cc1ccccc1N/C(SCc1ccc(Cl)cc1)=C(/C#N)C(=O)NCc1ccco1	4	1	·	-4	53	5
COc1ccccc1N=c1sc2ccccc2n1C	-1	1	·	-3	56	-2
N#CC(C#N)=C1C=C2C=C(N3CCCCC3)CCC2CC1 (centres undefined)	-10	·	·	·	99*	64
N#C/C(=N\Nc1cccc2ccccc12)c1nnc2n1CCCCC2	2	0	2	-5	-26	+
CCC(=O)N(Cc1cc(=O)[nH]c2ccccc12)c1ccccc1	-1	2	3	2	-15	-4
CCOc1ccc(CCNC(=O)C(O)c2ccccc2)cc1 (centres undefined)	0	-1	·	0	99*	-19
Cn1c(=Nc2ccc(N3CCOCC3)cc2)ccc2ccccc21	10	0	·	4	99*	-2
O=C(C[C@@H]1CC[C@@H]2[C@H](COC[C@@H](O)CN2Cc2nccs2)O1)NCc1ccccc1	·	·	0	·	·	·
COc1cc(/C=C(\C#N)c2nc3ccc(C)cc3[nH]2)c([N+](=O)[O-])cc1OC	0	0	·	2	19	3
COc1ccc(N2CCN(S(=O)(=O)c3cccc4cccnc34)CC2)cc1	·	-2	4	1	78*	369
COc1ccc(-n2c(SCC(=O)NCc3ccco3)nc3sc4c(c3c2=O)CCN(C)C4)cc1	5	0	4	-2	98*	3
C[C@@H]1CN([C@@H](C)CO)S(=O)(=O)c2ccc(C#CC3CCCC3)cc2O[C@H]1CN(C)C	·	·	2	·	·	·
CCN(CC)CCC(c1ccc(OC)cc1)c1c(O)cc(OC)cc1OC (centres undefined)	·	0	-5	-2	·	5
C[C@@H]1CN([C@H](C)CO)S(=O)(=O)c2ccc(C#CC3CC3)cc2O[C@@H]1CN(C)C(=O)c1cccnc1	·	·	0	·	·	·
C[C@H](O)C#Cc1cnc2c(c1)C(=O)N([C@H](C)CO)C[C@@H](C)[C@@H](CN(C)C(=O)Nc1ccc(F)cc1)O2	·	·	0	·	·	·
COc1ccc(C2CC(c3ccccc3)=NN2c2ccc(Cl)c(C(=O)O)c2)cc1 (centres undefined)	-16	-6	10	4	98*	0
C=C(C)CNC(=S)N/N=C1\CCCCc2ccccc21	2	0	0	-2	-20	311*
C/C=C/c1ccc([C@@H]2[C@@H](CO)N(C(C)=O)C23CN(C(=O)c2ccncc2)C3)cc1	·	·	2	·	·	·
O=C(C[C@@H]1C[C@H]2c3cc(NC(=O)C4CCOCC4)ccc3O[C@H]2[C@@H](CO)O1)NCc1cccc(F)c1	·	·	-1	·	·	·
COc1ccc(C2=Nn3c([n+](C)c4ccccc43)SC2)cc1	0	1	2	4	67	303
O=C(C[C@H]1CC[C@H]2[C@@H](COC[C@@H](O)CN2Cc2ccccc2)O1)NCCc1ccccc1	·	·	-3	·	·	·
CCN(CCNC(=O)CN1CCN(Cc2ccc(Cl)cc2)C1=O)c1ccccc1	5	-3	·	-2	98*	-7
SMILES	NSD2 inh	CDK5 inh	CASP6 VEID inh	Glyco luc inh	ALR H2O2 inh	SUMO Mot1 rescue
Cc1cccc(-n2c(-c3ccoc3C)n[nH]c2=S)c1	2	2	0	2	91*	8
COc1ccc2nc(NC(=O)CSc3nc4ccccc4o3)sc2c1	0	-1	·	-4	47	·
C[C@@H]1CN([C@@H](C)CO)C(=O)c2cccc(NC(=O)Nc3ccc(F)cc3)c2O[C@H]1CN(C)CC1CC1	·	·	1	·	·	·
COCC(=O)OC/C(O)=C(\C#N)c1nc2ccccc2[nH]1	2	1	-4	32*	·	10
CCOc1c(C)cc(-c2ncccc2O)cc1C	-3	-2	·	3	92*!	3
CCOc1ccc(NCc2cccn2-c2nnc(N3CCC(C(=O)NCCCN4CC(C)CC(C)C4)CC3)s2)cc1 (centres undefined)	45	-4	-48	0	100*	-15
Cc1c(C(=O)O)c2cc(O)ccc2n1-c1ccccc1	-4	1	·	2	80*	-8
O=C(O)c1[nH]c2ccccc2c1NS(=O)(=O)c1ccc(F)cc1	-1	0	0	0	94*	-8
O=c1[nH]ccc2c(O)cccc12	·	3	·	1	98*	-4
CN(C)CCCn1c(=S)[nH]c2sc3c(c2c1=O)CCCC3	·	1	-8	-1	99*	77
CCC(=O)Nc1ccc2c(c1)C(=O)N(C)[C@@H]1CC[C@@H](CC(=O)NC3Cc4ccccc4C3)O[C@H]1CO2	·	·	27	·	·	·
O=C(COC(=O)/C=C/c1ccco1)NCc1ccco1	5	-4	60*	-1	26	13
O=C(CSc1ccccn1)Nc1nc2ccccc2s1	27	-1	·	2	0	22
O=C(O)/C=C/c1cn(Cc2ccccc2)nc1-c1ccc(Cl)cc1	1	-4	-1	3	95*	10
O=C(NC(=S)N1CCN(c2ccc([N+](=O)[O-])cc2)CC1)c1ccccc1	-5	0	-1	0	-3	-1
Cc1cnc(C(=O)OCC(=O)Nc2ccc3c(c2)OCCO3)cn1	-1	0	5	0	-6	-8
CC1CCN(S(=O)(=O)c2cccc(-c3cn4cc(Cl)ccc4n3)c2)CC1	0	0	0	-1	-18	17
Cc1nc2ccccn2c1C(=O)NNC(=S)Nc1ccccc1	0	-8	3	1	97*	-11
Cc1ccc(NC(=O)/C(=C\c2ccc([N+](=O)[O-])cc2)NC(=O)c2ccccc2)cc1	4	2	·	-1	2	-14
CCCc1cn(CC[C@@H]2CC[C@H](NS(=O)(=O)c3ccc(-c4ccccc4)cc3)[C@H](CO)O2)nn1	·	·	-3	·	·	·
O=C(c1ccco1)N(c1ccccn1)c1ccccn1	-8	-1	·	1	-9	-13
COc1ccc(S(=O)(=O)Nc2c(C(=O)O)[nH]c3ccccc23)cc1OC	1	-2	·	6	10	48

Screening results: PubChem BioAssay, Broad Institute
